Compound activity as filed in PubChem.
The list is a sample of the results.
aSyn UTR act: Activators working through SNCA 5'UTR binding (MLPCN); 7.1% of 300,000 active; AID 1814; activity score, % (tested at 7.5 µM), hits read low; alpha-synuclein 5'UTR reporter, activators screen; in the data active means activity score below about -60%
* marks the source's active call; other numbers are inactive results.

SMILES | aSyn UTR act
CN(C)c1ccc(/C=C/c2cc[n+]([O-])cc2)cc1 | -114.4*
C=CCn1c(COc2ccc(OC)cc2)nc2ccccc21 | -74.6*
Cc1ccc(Cl)c(OCC(=O)Nc2cccnc2)c1 | -115.9*
CCOC(=S)SCC(=O)Nc1nc(-c2ccc(Br)cc2)cs1 | 69.9
Cc1ccc(C2=Nc3ccccc3SC(c3cccc([N+](=O)[O-])c3)C2)cc1 (configuration not stated) | -113.2*
Cc1cc(CN2CCCC(C(=O)Nc3ccc(-c4nc5ccccc5[nH]4)cc3)C2)n[nH]1 (configuration not stated) | -120.8*
COC(=O)Cn1c(C)nc2c(sc3nc(C)cc(C)c32)c1=O | -76.1*
CN(C)/C=N/C(=S)Nc1ccc(Cl)cc1Cl | -107.5*
Cc1cnc(NC(=O)c2sc3ccccc3c2Cl)s1 | 58.6
Cc1nn(C)c(=O)c(N)c1-c1cc(-c2ccc(Cl)c(Cl)c2)n[nH]1 | -71.1*
CC(=O)c1cnc2cc(-c3ccc(Cl)cc3)nn2c1C | -94.5*
CSc1ccc(C2c3[nH]c4ccccc4c3CCN2C(=O)c2ccnn2C)cc1 (configuration not stated) | -166.1*
O=C1/C(=C/c2ccco2)CCc2ccccc21 | -139.9*
Cc1ccc(C(=O)O/N=C(\N)Cc2cccs2)c(Cl)c1 | -73.1*
Cc1ccc2nc(-c3ccc(NC(=O)CN(c4ccccc4C)S(C)(=O)=O)cc3)sc2c1 | -164.2*
CCc1nccn1CCC(=O)N1CCCC(N2CCN(c3cccc(Cl)c3)CC2)C1 (configuration not stated) | -67.2*
COc1ccc(C2=NN(c3ccccc3)C(c3ccc(OC)c(OC)c3)C2)cc1 (configuration not stated) | -75.5*
N#C/C(=C(/O)c1cccc(F)c1)c1nc2ccccc2s1 | -148.5*
Brc1ccc(C2=Nc3cccc4cccc(c34)N2)o1 | -74.1*
Clc1cc2nc(-c3cccnc3Cl)[nH]c2cc1Cl | -228.9*
COc1ccc(-n2nc([N+](=O)[O-])c(=NCc3ccco3)n2O)cc1 | -83.2*
COc1ccc(/C=N/NC(=O)c2[nH]c3ccc(Br)cc3c2-c2ccccc2)cc1 | 79.8
COC(=O)/C(C#N)=C1/C=Cc2ccccc2N1 | -99.3*
COc1ccccc1N1CCN(Cc2ccc(O)c3ncccc23)CC1 | 76.6
Cc1sc2ncn(/N=C/c3ccco3)c(=O)c2c1C | -67.2*
SMILES | aSyn UTR act
COc1ccc(/C=N/NC(=O)c2cccnc2)cc1COc1ccc(NC(C)=O)cc1 | -83.6*
CC(C)c1ccc(/C=C2\SC(=O)N(CC(=O)NC3C=CS(=O)(=O)C3)C2=O)cc1 (configuration not stated) | -69.0*
O=C(C#Cc1ccccc1)Nc1ccccc1F | -140.7*
O=C(Nc1ccc(Br)cc1)N1CCCCC1 | -62.7*
C=C(C)CNC(=S)N/N=C(\C)c1ccc(Cl)s1 | -70.2*
CCOc1ccccc1NC(=O)c1ccc2[nH]c(C)c(C)c2c1 | -90.5*
Cn1c(=O)oc2cc(NC(=O)CCl)ccc21 | -107.3*
CCOc1ccc(-c2csc(Cn3c(CN4CCN(C)CC4)nc4ccccc4c3=O)n2)cc1 | -65.6*
O=C(COc1ccc2c(c1)OCO2)Nc1ccc(Cl)cn1 | -141.6*
N#Cc1nc(-c2ccc(OCc3ccccc3Cl)cc2)oc1NCCCn1ccnc1 | -65.0*
CCc1nonc1NC(=O)c1oc2cc(C)c(C)cc2c1C | -126.8*
O=C(Nc1ccc(Br)cc1Cl)c1ccc2c(=O)n3c(nc2c1)CCC3 | -189.6*
CC(=O)c1ccc(OCc2cc(C(=O)N3CCOCC3)no2)cc1 | -154.3*
CC(C)(C)SCCNC(=O)c1ccc(CN2CCc3ccccc3C2)cc1 | -63.1*
Cc1ccc(-c2nc(NCc3ccco3)n(S(C)(=O)=O)n2)cc1 | -71.6*
Cc1cccc(NCc2cccc3ccccc23)n1 | -67.4*
O=C(CSc1n[nH]c(-c2ccccc2O)n1)N1CCOCC1 | -70.1*
COc1cccc2oc3cc(C#Cc4ccccn4)ccc3c(=O)c12 | -194.5*
O=C(/C=C/c1ccccc1Cl)Nc1cccc(S(=O)(=O)NC2=NCCCCC2)c1 | -81.6*
O=C1c2cccc3c(N4CCCCC4)ccc(c23)C(=O)N1c1ccc(O)cc1 | -72.4*
Nc1ccc(C(=O)OCCc2ccccc2)cc1 | -142.0*
CCc1ccc(Nc2nnc(SCC(=O)NCCN3C(=O)CSC3=O)s2)cc1 | -65.1*
CN(C)CCNC(=O)c1cc2c(s1)-c1ccc(Cl)cc1SC2 | 100.5
COc1ccc(NC(=O)CSc2ccccc2)cn1 | -85.9*
CN(C)c1ccc(/C=C/C(=O)c2ccccc2)cc1[N+](=O)[O-] | -195.0*
SMILES | aSyn UTR act
N#C/C(=N\Nc1ccccc1)C(=N)N1CCCCC1 | -77.7*
COc1ccc(/C=N/n2cc(-c3ccccc3)nc2N)cc1 | -133.6*
c1ccc(-c2ccc(CN3CCSCC3)cc2)cc1 | -87.9*
CCN1CCN(Cc2ccc(NC(=O)Nc3ccc(OC)cc3)cc2)CC1 | -73.7*
COc1cccc(C(=O)Nc2cc3c(cc2Cl)OCCCO3)c1 | -130.2*
COc1ccc(/C(N)=N/OC(=O)CCc2ccccc2)cc1 | -100.2*
CCC(C)NC(=O)c1cc(-c2ccc(OC)cc2)on1 (configuration not stated) | -118.0*
Cc1ccc(COc2ccc(Br)cc2/C=N/O)cc1 | -155.8*
Cc1ccsc1/C=N/Nc1cccc(C(=O)O)c1 | 105.0
O=C(N/N=C/c1cccnc1)c1cccs1 | -81.5*
Cc1cnc(NC(=O)c2cc3c(C)nn(-c4ccccc4)c3s2)s1 | -66.1*
Cc1ccc2nc(-c3cccc(NC(=O)c4ccc5c(c4)OCCO5)c3)oc2c1 | -86.6*
CC1=NN(C(N)=S)C(=O)C1N=Nc1cccc([N+](=O)[O-])c1 (configuration not stated) | -121.2*
O=C(N/N=C/c1ccc(N2CCOCC2)cc1)c1cccs1 | -178.6*
CCOC(=O)c1c(C)[nH]c(N=Nc2ccc(C)cc2)c1C | -270.9*
Cc1ccc(C(=O)N2CCc3ccccc32)cc1 | -112.1*
Nc1nnc(CC(=O)N/N=C/c2cccc(OCCOc3ccccc3)c2)s1 | -119.9*
O=C(Nc1ccc(-c2nc3c(ccc4ccccc43)o2)cc1)c1ccco1 | -164.8*
Cc1ccc(OCC(=O)Nc2ccc(-c3nc4ncccc4o3)cc2)c(C)c1 | -102.1*
COC(=O)c1sccc1-c1ccc(C(=O)Nc2ccccc2)o1 | -115.1*
O=C(Nc1ccccc1F)c1ccc(OCc2ccccc2)cc1 | -140.5*
CC(=O)c1sc(NC(=O)c2cnc(Cl)c(Cl)c2)nc1C | -127.7*
Cc1ccccc1NC(=O)c1cnn(-c2ccccc2)c1C | -164.3*
N#C/C(=C\c1ccc(F)cc1)c1nc(-c2ccco2)cs1 | -166.9*
CC1(C)CC(N=c2cc(-c3ccccc3)oc3ccc(Cl)cc23)CC(C)(C)N1 | 99.4
SMILES | aSyn UTR act
COc1cccc(/C=N/NC(=O)c2[nH]nc3c2CCc2ccccc2-3)c1 | -68.6*
COc1ccccc1N1CCN(/N=C/c2ccc(C(=O)O)cc2)CC1 | -128.5*
Cc1ccc(-c2cc(C(=O)NCc3cccnc3)no2)cc1 | -90.5*
Cc1ccc(S(=O)(=O)Nc2ccc(NC(=O)Nc3ccc(F)cc3F)cc2)cc1 | 78.5
C=CCN=c1scc(C)n1/N=C/c1ccc(O)c(O)c1 | -156.0*
CCn1c(SC(C)C)nnc1-c1cc(-c2ccccc2)sc1N | -171.4*
C/C(=N\OC(=O)c1ccc(F)cc1)c1sc(-c2ccccc2)nc1C | -158.4*
Clc1nc(-c2ccccn2)nc2scc(-c3ccccc3)c12 | -206.4*
CCCCSc1nnc2c(n1)[nH]c1ccccc12 | -134.7*
CC(=O)c1sc(NC(=O)c2ccc(C(C)(C)C)cc2)nc1C | -107.2*
COc1ccc(Cl)cc1NC(=O)C1COc2ccccc2O1 (configuration not stated) | -65.1*
CN(C(=O)COC(=O)/C=C/c1ccccc1[N+](=O)[O-])c1ccccc1 | -68.7*
